Results from PubChem BioAssay (NCATS).
Records with an inconclusive call do not appear. A number with no mark means an inactive call. Calls of active or inactive are those of the source. Calls follow the shape of the dose curve; as a rule, active = well fitted cell-killing curve with a large enough effect; inconclusive = small, poorly fitted or top-dose-only effect, or effect the other way; inactive = no such curve, though single readings can be large or run the other way.

Assay: Quantitative High-Throughput drug screen in 47 multiple myeloma cell lines against the NCATS MIPE library collection: Karpas620_DSMZ cell viability assay (AID 1918959); also: nearly all actives have a fitted effect of over 30% in size
Conditions: Karpas620 myeloma viability, CellTiter-Glo ATP luminescence, 48 h; series mostly up to 45.8 µM; viability (% of DMSO): at the top concentration
Excerpt: PI: Beverly A. Mock Ph.D.
Laboratory of Cancer Biology and Genetics,
Center for Cancer Research, National Cancer Institute,
National Institute of Health, Bethesda, Maryland
Drug resistance and disease progression are common in multiple myeloma (MM) patients, underscoring the need for new therapeutic combinations. […] We hypothesized that effective combinations would reduce MYC expression and enhance p16 activity. […] These preclinical data identify potentially useful drug combinations for evaluation in drug-resistant MM and reveal potential mechanisms of combined drug sensitivity.
Described herein is the primary MIPE qHTS used to cherrypick compounds. Validated compounds were then further tested for potential synergistic activiy.
[1] Peat TJ, Gaikwad SM, Dubois W, Gyabaah-Kessie N, Zhang S, Gorjifard S, Phyo Z, Andres M, Hughitt VK, Simpson RM, Miller MA, Girvin AT, Taylor A, Williams D, D'Antonio N, Zhang Y, Rajagopalan A, Flietner E, Wilson K, Zhang X, Shinn P, Klumpp-Thomas C, McKnight C, Itkin Z, Chen L, Kazandijian D, Zhang J, Michalowski AM, Simmons JK, Keats J, Thomas CJ, Mock BA. Drug combinations identified by high-throughput screening promote cell cycle transition and upregulate Smad pathways in myeloma. Cancer Lett. 2023 Aug 1;568:216284. doi: 10.1016/j.canlet.2023.216284. Epub 2023 Jun 24. PMID: 37356470; PMCID: PMC10408729.
SEQUENCE No. (e.g., 1, 2, 3, etc.); […] (e.g., Cells, Incubation, Reagent, etc.); VALUE and DESCRIPTION.
1; Cells; 5 uL; white, solid bottom 1536-well Greiner assay plate.
2; Compounds; 23 nL; Kalypsis pin tool (Wako USA) equipped with a 1536-well pin head to transfer to the assay plates.
3; Incubation; 48 hours; 37C incubation.
4; Reagent;5uL; CellTiter Glo (Promega).
5; Detector; 425V; Luminescence; Viewlux PerkinElmer.
NOTES (numbers refer to Sequence numbers above)
1. The cell-based screening methods employed in this study were like those previously published. Briefly, the corresponding myeloma cell lines were screened in 1,536-well plates with 500 cells, 5-uL per well for inhibition of cell viability (assessed by measuring ATP levels with CellTiterGlo).
2. NCATS MIPE 4.0 library of approved and investigational drugs were added using the Kalypsis pin tool. Wells treated with DMSO only for 100% viability and media only wells for 0% viability were used as controls.
3. The assay plates were covered and incubated for 48 hours in a 37C, 5% CO2 incubator with controlled humidity.
4. After 48 hours, CellTilter-GloTM luminescent substrate mix (Promega) reagent was added to the assay plate and plates we incubated for 5 min at room temperature.
5. Signal was measured as median relative luminescence units on a ViewLux (PerkinElmer) multiplate reader.
[1] Heske CM, Davis MI, Baumgart JT, Wilson K, Gormally MV, Chen L, Zhang X, Ceribelli M, Duveau DY, Guha R, Ferrer M, Arnaldez FI, Ji J, Tran HL, Zhang Y, Mendoza A, Helman LJ, Thomas CJ. Matrix Screen Identifies Synergistic Combination of PARP Inhibitors and Nicotinamide Phosphoribosyltransferase (NAMPT) Inhibitors in Ewing Sarcoma. Clin Cancer Res. 2017 Dec 1;23(23):7301-7311. doi: 10.1158/1078-0432.CCR-17-1121. Epub 2017 Sep 12. PMID: 28899971; PMCID: PMC6636827.
Potency is read from the fitted curve at half-maximal effect.

| SMILES | Potency | viability (% of DMSO) |
| --- | --- | --- |
| CNC(=O)c1cc(Oc2ccc(NC(=O)Nc3ccc(Cl)c(C(F)(F)F)c3)cc2)ccn1 | 3.32 µM (active) |  |
| CC(=O)CC(c1ccccc1)c1c(O)c2ccccc2oc1=O (stereo not given) |  | 122% |
| O=c1oc2c(O)c(O)cc3c(=O)oc4c(O)c(O)cc1c4c23 |  | 121% |
| NC(=O)c1cccc(N)c1 |  | 110% |
| O[C@@H](CNC[C@H](O)[C@H]1CCc2cc(F)ccc2O1)[C@@H]1CCc2cc(F)ccc2O1 | 20.9 µM (active) |  |
| CC(C)(C#N)c1cc(Cn2cncn2)cc(C(C)(C)C#N)c1 |  | 107% |
| C[C@@H]1CN(c2c(F)c(N)c3c(=O)c(C(=O)O)cn(C4CC4)c3c2F)C[C@H](C)N1 |  | 127% [at 23.2 µM] |
| Cn1nnc2c(C(N)=O)ncn2c1=O |  | 120% |
| O=S(=O)(O)CCS |  | 116% |
| Nc1ccc(S(=O)(=O)Nc2ccccn2)cc1 |  | 110% |
| O=C(N[C@H](CO)[C@H](O)c1ccc([N+](=O)[O-])cc1)C(Cl)Cl |  | 117% |
| CCOC(=O)[C@H](CCc1ccccc1)N[C@H]1CS[C@H](c2cccs2)CN(CC(=O)O)C1=O | 4.69 µM (active) |  |
| Cc1oc(=O)oc1CN1CCN(c2cc3c(cc2F)c(=O)c(C(=O)O)c2n3C(C)S2)CC1 (stereo not given) |  | 112% |
| Cn1c(=O)c2c(ncn2CC(O)CO)n(C)c1=O (stereo not given) |  | 105% |
| Cc1cccc(Nc2ccncc2S(=O)(=O)NC(=O)NC(C)C)c1 |  | 104% |
| Cc1cccc(N(C)C(=S)Oc2ccc3ccccc3c2)c1 |  | 91.1% |
| COc1c(N2CCNC(C)C2)c(F)cc2c(=O)c(C(=O)O)cn(C3CC3)c12 (stereo not given) |  | 118% |
| CCC(=O)O[C@]1(C(=O)SCF)[C@H](C)C[C@H]2[C@@H]3C[C@H](F)C4=CC(=O)C=C[C@]4(C)[C@@]3(F)[C@@H](O)C[C@@]21C |  | 111% |
| C1CCC(C(CC2CCCCN2)C2CCCCC2)CC1 (stereo not given) | 14.8 µM (active) |  |
| CC(C)(Sc1cc(C(C)(C)C)c(O)c(C(C)(C)C)c1)Sc1cc(C(C)(C)C)c(O)c(C(C)(C)C)c1 |  | 88.8% |

| SMILES | Potency | viability (% of DMSO) |
| --- | --- | --- |
| CC[C@H](C)C(=O)O[C@H]1C[C@@H](C)C=C2C=C[C@H](C)[C@H](CC[C@@H]3C[C@@H](O)CC(=O)O3)[C@H]21 |  | 94.4% |
| CS(=O)(=O)c1ccc([C@@H](O)[C@@H](CO)NC(=O)C(Cl)Cl)cc1 |  | 86.1% |
| CC(N)C12CC3CC(CC(C3)C1)C2 (stereo not given) |  | 98.5% |
| NCCCC(O)(P(=O)(O)O)P(=O)(O)O |  | 108% |
| CCCc1nc(C)c2c(=O)[nH]c(-c3cc(S(=O)(=O)N4CCN(CC)CC4)ccc3OCC)nn12 | 2.35 µM (active) |  |
| C[C@]12C=CC(=O)C=C1CC[C@@H]1[C@@H]2C(=O)C[C@@]2(C)[C@H]1CC[C@]2(O)C(=O)CO |  | 152% [at 23.2 µM] |
| Cc1noc(NS(=O)(=O)c2ccc(N)cc2)c1C |  | 108% |
| COc1ccc(C(=O)CC(=O)c2ccc(C(C)(C)C)cc2)cc1 | 4.18 µM (active) |  |
| COc1ccc2c(c1)c(CC(=O)OCC(=O)O)c(C)n2C(=O)c1ccc(Cl)cc1 |  | 97.4% |
| Cc1ccnc2c1NC(=O)c1cccnc1N2C1CC1 |  | 96.1% |
| COc1cc2c(Nc3ccc(Br)cc3F)ncnc2cc1OCC1CCN(C)CC1 |  | 95.4% |
| CC(=O)Oc1ccccc1C(=O)Nc1ncc([N+](=O)[O-])s1 | 12.1 µM (active) |  |
| O=C(O)c1cn(C2CC2)c2cc(N3CCNCC3)c(F)cc2c1=O |  | 131% |
| CCN[C@H]1C[C@H](C)S(=O)(=O)c2sc(S(N)(=O)=O)cc21 |  | 88.8% |
| Nc1nc(F)nc2c1ncn2[C@@H]1O[C@H](CO)[C@@H](O)[C@@H]1O | 0.296 µM (active) |  |
| CCn1cc(C(=O)O)c(=O)c2cc(F)c(N3CCN(C)CC3)cc21 |  | 108% |
| Cc1nnc(NS(=O)(=O)c2ccc(N)cc2)s1 | 1.66 µM (active) |  |
| Oc1c(Cl)cc(Cl)c2cccnc12 | 3.72 µM (active) |  |
| CNS(=O)(=O)CCc1ccc2[nH]cc(C3CCN(C)CC3)c2c1 |  | 97% |
| COc1ccc(-c2ccc3cc(C(=O)O)ccc3c2)cc1C12CC3CC(CC(C3)C1)C2 |  | 116% |
